Molecules are shown by their SMILES. Results filed as inconclusive are left out. Entries that show only a call come without a potency. Calls of active or inactive are those of the source. The call rests on the fitted dose curve; in most records, active means well fitted activation curve with a large enough effect; inconclusive means small, poorly fitted or top-dose-only effect; inactive means flat fitted curve, though single readings scatter. Non-standard residues stand in square brackets, D forms with d. Residues, ends and D or L forms follow the SMILES beside them. Orn = NCCC[C@H](N)C(=O)O

A short description of the assay: qHTS assay to identify small molecule phospholipidosis (PLD) inducers (AID 1259344). Particulars: HepG2 phospholipidosis, LipidTOX Red imaging, 24 h; series mostly up to 38.3 µM. In short, it runs like this:
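HepG2 cells on collagen I, attached 4 h at 37 C, were co-treated with compound and LipidTOX Red dye for 24 h at 37 C, then fixed with paraformaldehyde plus Hoechst 33342 and imaged by high-content microscopy for phospholipid accumulation.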
As to `NCC[C@H](O)C(=O)N[C@@H]1C[C@H](N)[C@@H](O[C@H]2O[C@H](CN)CC[C@H]2N)[C@H](O)[C@H]1O[C@H]1O[C@H](CO)[C@@H](O)[C@H](N)[C@H]1O`, the Potency entry was “inactive”.

Take `Cc1cn([C@H]2C[C@H](O)[C@@H](CO)O2)c(=O)[nH]c1=O`: the Potency entry is “inactive”.

Regarding `NC(=S)NS(=O)(=O)c1ccc(N)cc1`, the Potency entry was “inactive”.

In the case of `CC1(C)CCC(NC(=O)[C@@H](N)CCC(=O)O)CC1`, the Potency entry is “inactive”.

With `C[N+](C)(C)CCOP(=O)(O)OP(=O)([O-])OC[C@H]1O[C@@H](n2ccc(N)nc2=O)[C@H](O)[C@@H]1O`, the Potency entry was “inactive”.

`NC(=O)[C@@H]1CCCN1C(=O)[C@H](Cc1cnc[nH]1)NC(=O)[C@@H]1CCC(=O)N1`: the Potency entry is “inactive”.

With `CC(CNC(=O)c1cccnc1)NC(=O)c1cccnc1` (stereo not drawn), the Potency result is “inactive”.

Turning to `CCCOC(=O)c1ccccc1O`, the Potency result is “inactive”.

For the compound `O=C(O)CC(O)(CC(=O)O)C(=O)O`, the PLD induction was -0.895% [at 1.53 µM] (inactive).

For `CC1(C)C[C@@H]1C(=O)N/C(=C\CCCCSC[C@H](N)C(=O)O)C(=O)O`, the Potency result is “inactive”.

`NS(=O)(=O)c1cc(Cl)c(Cl)c(S(N)(=O)=O)c1`: the Potency entry was “inactive”.

In the case of `CO/N=C(\C(=O)N[C@@H]1C(=O)N2C(C(=O)O)=C(CSc3nc(C)c(CC(=O)O)s3)CS[C@H]12)c1csc(N)n1`, the Potency entry is “inactive”.

Consider `CC(C)C[C@@H]1NC(=O)[C@H](CCCN)NC(=O)[C@H](C(C)C)NC(=O)[C@@H]2CCCN2C(=O)[C@@H](Cc2ccccc2)NC(=O)[C@H](CC(C)C)NC(=O)[C@H](CCCN)NC(=O)[C@H](C(C)C)NC(=O)[C@@H]2CCCN2C(=O)[C@@H](Cc2ccccc2)NC1=O` (cyclo(V[Orn]L[dF]PV[Orn]L[dF]P)), for which the Potency entry is “inactive”.

The record behind these values is PubChem BioAssay (Tox21).
